A selection: hits, their analogues and other compounds. The true share with any hit is near 18%.
TDP1 block: inhibitors of human tyrosyl-DNA phosphodiesterase TDP1. Q9NUW8. recombinant TDP1, AlphaScreen DNA substrate cleavage. 350,000 tested, 0.28% active. Potency, µM (top dose mostly 130 µM), for the others: at the top dose activity change, negative = inhibition, most hits filed as inhibitors. AID 485290; also: nearly all actives have a fitted effect of over 40% in size
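AlphaScreen read-out: signal falls as enzyme removes the 3' tyrosine-FITC from a 5'-biotinylated DNA oligo (15 nM, 5 min, RT). Enzyme was E. coli-made recombinant Tdp1 at 1 nM, exposed to compound for 15 min beforehand; beads 10 ug/ml, 10 min.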
DT40 TDP1 CPT: DT40-hTDP1 cell growth loss with CPT. 420,000 tested, 12% active. Potency, µM (series often up to 46.2 µM), inactives show at the highest dose activity change, negative = growth inhibition, usual class: inhibitors. chicken DT40 Tdp1-/-;hTDP1 cells + 20 nM CPT, ATP luminescence, 48 h; also: nearly all actives have a fitted effect of over 55% in size
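Chicken DT40 Tdp1-/- cells complemented with human TDP1, 400 cells/well, exposed to compounds plus 20 nM camptothecin for at least 48 h at 37 C; viability read as ATP content by CellTiter-Glo luminescence.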
GCN5L2 inh: GCN5L2 (KAT2A) acetyltransferase inhibition; Q92830; GCN5L2 HAT assay, ThioGlo1 CoA-SH fluorescence; Potency, µM (series often up to 58.9 µM), for the others: at the highest dose activity change, negative = inhibition, hits mostly inhibitors; 390,000 tested, 0.21% active; AID 504327
Target sequence (Q92830 whole entry, looked up): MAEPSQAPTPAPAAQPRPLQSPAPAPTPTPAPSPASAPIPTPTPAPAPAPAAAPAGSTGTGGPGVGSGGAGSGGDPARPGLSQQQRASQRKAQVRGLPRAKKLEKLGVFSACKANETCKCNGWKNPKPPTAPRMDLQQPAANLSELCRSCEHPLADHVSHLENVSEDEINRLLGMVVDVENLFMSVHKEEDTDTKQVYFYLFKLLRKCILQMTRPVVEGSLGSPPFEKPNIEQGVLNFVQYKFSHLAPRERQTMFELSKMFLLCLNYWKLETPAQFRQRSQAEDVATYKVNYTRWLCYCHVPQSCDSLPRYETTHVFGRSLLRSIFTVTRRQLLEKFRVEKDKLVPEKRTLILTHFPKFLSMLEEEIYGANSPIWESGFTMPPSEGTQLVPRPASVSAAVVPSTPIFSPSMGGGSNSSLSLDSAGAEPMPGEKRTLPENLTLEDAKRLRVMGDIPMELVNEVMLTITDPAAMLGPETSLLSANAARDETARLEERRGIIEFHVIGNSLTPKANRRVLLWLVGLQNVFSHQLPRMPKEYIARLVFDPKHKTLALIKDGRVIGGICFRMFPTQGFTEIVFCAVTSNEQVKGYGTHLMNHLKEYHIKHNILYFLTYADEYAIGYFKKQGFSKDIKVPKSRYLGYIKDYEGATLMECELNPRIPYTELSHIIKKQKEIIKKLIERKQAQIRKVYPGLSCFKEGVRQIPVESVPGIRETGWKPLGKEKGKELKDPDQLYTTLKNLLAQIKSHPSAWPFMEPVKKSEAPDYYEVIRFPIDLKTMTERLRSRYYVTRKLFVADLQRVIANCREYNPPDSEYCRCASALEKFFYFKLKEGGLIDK
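Preincubate 20nM GCN5L2 with compound 15 min, RT → add 50uM ThioGlo1 + 75uM H3(1-25) + 70uM acetyl-CoA → read fluorescence 0 and 20 min. Primary qHTS; fluorescent artifacts likely.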
TDP1 cell noCPT: qHTS for Inhibitors of human tyrosyl-DNA phosphodiesterase 1 (TDP1): qHTS in cells in absence of CPT. DT40 Tdp1-/- hTDP1 cells, no CPT, ATP luminescence, 48 h. Potency, µM (titrated, usually from 46.2 µM), inactives show at the highest dose activity change, negative = growth inhibition, hits mostly inhibitors. 420,000 tested, 15% active. AID 686978, 2013; also: nearly all actives have a fitted effect of over 55% in size
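Readout: luminescence from CellTiter-Glo after 30 min in the dark at RT. Cells: DT40 Tdp1-/- with stable hTDP1, 400/well. Exposure: compounds alone, ≥48 hr, 37 °C.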
PLK1 PBD inh: inhibitors of human PLK1 polo-box domain binding; 360,000 tested, 2.8% active; AID 720504; Plk1 PBD binding of FITC phosphopeptide, fluorescence polarization; Potency, µM, for the others: max response, negative = inhibition, hits mostly inhibitors; P53350; also: series mostly up to about 57 µM; nearly all actives have a fitted effect of over 65% in size
VDR inhibitor: blocks the human vitamin D receptor; Potency, µM, inactives show max response, negative = inhibition, hits mostly inhibitors; AID 504847; VDR-SRC2-3 peptide fluorescence polarization, 2 h; 400,000 tested, 0.93% active; P11473
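Fluorescence polarization assay of small-molecule disruption of VDR binding to coregulator peptide SRC2-3. Compounds and controls pin-transferred, then read after 2 h incubation at ambient room temperature.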
An asterisk follows results filed as active; ? = inconclusive; / = no result shown; [ ] = remark or other dose. Calls follow the shape of the dose curve; as a rule, active = well fitted curve in the direction sought with a large enough effect; inconclusive = small, poorly fitted or top-dose-only effect, or another doubt; inactive = no such curve, though single readings can be large; an effect the other way counts as inactive or inconclusive. % is scaled to controls: 0 for no effect and ±100 for the full control effect; potency is read from the fitted curve at half-maximal effect.

SMILES | TDP1 block | DT40 TDP1 CPT | GCN5L2 inh | TDP1 cell noCPT | PLK1 PBD inh | VDR inhibitor
CCCOc1ccc(N2C(=O)CC(N3CCC(c4nc5ccccc5o4)CC3)C2=O)cc1 (configuration not stated) | 5% | / | -1% | / | / | /
Cc1ccc(S(=O)(=O)Nc2ccc3[nH]c(=O)sc3c2)cc1C | 4% | ? | -20% | 16µM* | / | 7%
CCOc1ccc(-c2cc(C(=O)NCCc3ccc(OC)c(OC)c3)c3c(-c4ccc(F)cc4)[nH]nc3n2)cc1 | -1% | ? | -10% | ? | / | -2%
O=C(Cc1ccc(NC(=O)C2CCN(C(=O)CCc3ccccc3)CC2)cc1)Nc1ccc(C(=O)N2CCOCC2)cc1 | / | ? | / | 16µM* | -8% | -5%
COc1ccc(OC)c(C(=O)c2oc3ccccc3c2NC(C)=O)c1 | 6% | 23µM* | -10% | 16µM* | -7% | 16%
COc1ccc(OCC(=O)N2CCC(c3nc4ccccc4s3)CC2)cc1 | 4% | ? | -8% | ? | / | -2%
CCOc1ccc(C(=O)Nc2cc(-c3ccccc3)no2)cc1 | 6% | -26% | 3% | -27% | / | 10%
CCCNC(=O)C1(C)CCCN(C(=O)c2cccc(C#N)c2)C1 (configuration not stated) | / | 4% | / | -7% | -4% | /
C/C(=N\Nc1ccc(S(N)(=O)=O)cc1[N+](=O)[O-])c1ccc2c(c1)OCO2 | 4% | -28% | -7% | 15µM* | -13% | -2%
CCc1nnc(SC(CC)C(=O)Nc2cccc(OC)c2)c2cc3oc(C)cc3n12 (configuration not stated) | -10% | ? | -6% | ? | / | 4%
Cc1ccc(C(=O)Nc2ncccc2C)cc1S(=O)(=O)N1CCCCC1 | 3% | -5% | -2% | -4% | 1% | 11%
Nc1nc(NCc2ccco2)nc(N2CCN(Cc3ccccc3)CC2)c1[N+](=O)[O-] | 7% | ? | -2% | 18µM* | 2% | 3%
COc1cc(-c2coc3c(C(=O)NCc4ccc(OC)c(OC)c4)cccc23)ccc1O | / | 5.8µM* | / | 4.6µM* | 6% | /
O=c1cc(N2CCCCC2)c(-c2ccccc2)nn1Cc1ccc(Cl)cc1 | 0% | ? | 36% | ? | -3% | 5%
CCC1=C(OC(=O)c2ccccc2)C(C)(C)C(c2ccccc2)OC1=O (configuration not stated) | 0% | ? | 0% | 23µM* | -1% | 9%
Cc1cc(Br)ccc1NC(=O)CN1CCN(c2ccccn2)CC1 | / | -9% | -5% | -25% | -16% | -24%
Cc1cc(Nc2cccc(Cl)c2)nc2ccc(NC(=O)Cc3ccc(Cl)cc3)cc12 | -5% | 18µM* | -11% | ? | / | 16%
O=C(Cn1ncc2c3ccccc3n(Cc3ccc(Cl)cc3)c2c1=O)NCc1ccccn1 | 10% | ? | 2% | ? | / | 14%
C=C(C)CN=C1NN=C(c2cc(C)n(-c3ccc(C)cc3)c2C)CS1 | 7% | 15µM* | 2% | 12µM* | -5% | -14%
Cc1c(C)c2c(OCC(=O)NCC(=O)NCC(=O)O)cc3c(c2oc1=O)CCC(C)(C)O3 | / | ? | -15% | ? | 12µM* | ?
Cc1cccc(C)c1NC(=O)CSc1nc(-c2ccco2)cc(C(F)(F)F)n1 | 0% | ? | -7% | ? | -1% | 8%
O=C(Nc1nnc(S(=O)(=O)N2CCN(c3ccc(F)cc3)CC2)s1)c1ccco1 | 4% | 16µM* | ? | ? | -10% | 3%
O=C(NC(=S)Nc1cc(S(=O)(=O)N2CCOCC2)ccc1O)c1ccco1 | 5% | -6% | -3% | ? | 12µM* | ?
CC(C)(C)NC(=O)c1oc2ccccc2c1NC(=O)c1ccc(F)cc1 | 2% | ? | 5% | ? | / | 7%
CN(C)c1ccc(C(=O)c2ccc(O)cc2O)cc1 | 7% | ? | -11% | ? | -7% | -10%
SMILES | TDP1 block | DT40 TDP1 CPT | GCN5L2 inh | TDP1 cell noCPT | PLK1 PBD inh | VDR inhibitor
Cc1cc(NC(=O)c2cc(-c3ccco3)on2)nn1Cc1ccc(Cl)cc1 | 9% | 21µM* | -11% | 26µM* | -9% | 2%
Cc1ccccc1C(=O)OCc1cc(=O)n2nc(C3CC3)sc2n1 | 10% | -14% | -7% | -24% | / | 5%
Cc1nc(S/C(=C/c2ccc(OCc3ccc(C(=O)O)cc3)cc2)C(=O)O)n[nH]1 | 13µM* | 18% | -29% | -6% | -19% | 3%
Cc1ccc(/C=C/C(=O)N2CCCN(C(=O)/C=C/c3ccc(C)cc3)CC2)cc1 | 2% | ? | 18% | 15µM* | -11% | -13%
O=C(Oc1ccc([N+](=O)[O-])cc1)c1cncc(Br)c1 | -5% | -19% | -3% | -16% | ? | ?
O=C(CCSc1ccccn1)Nc1ccc(Br)cc1 | 3% | -8% | 1% | ? | 0% | -8%
O=C(NC(=S)N(Cc1ccccc1)c1ccccn1)C1CC1 | 1% | ? | 2% | 13% | 21µM* | -19%
CCCCCCNC(=O)c1cc(S(=O)(=O)N2CCc3ccccc32)ccc1F | / | ? | 10% | ? | -11% | 0%
Cn1c(=O)[nH]c(=O)c2c1nc(CN1CCN(c3cccc(Cl)c3)CC1)n2CCCc1ccccc1 | 0% | ? | -5% | ? | -10% | -17%
Cn1cc(-c2nc3cnc(Oc4ccccc4)nc3n(C)c2=O)c2ccccc21 | / | 3% | -5% | 6% | / | 2%
COc1ccccc1CC(O)CC1c2c(cc3c(c2OC)OCO3)CCN1C (configuration not stated) | / | 12µM* | / | 10µM* | -8% | 10%
COc1cccc(Cn2c(=O)c(-c3cccs3)nc3cnc(N4CCN(C)CC4)nc32)c1 | / | 6% | -3% | -23% | / | -19%
CCC(=O)N(C1=C(NC)C(=O)c2ccccc2C1=O)C(C)C | -8% | 2.1µM* | -3% | 1.6µM* | 2% | 2%
COc1ccccc1C(c1nnnn1Cc1ccccc1)N1CCN(C2CCCC2)CC1 (configuration not stated) | 0% | ? | 0% | ? | 30µM* | -14%
Cc1ccc(-c2nnc(N3CCCCC3)c3ccccc23)cc1S(=O)(=O)NCC1CCCO1 (configuration not stated) | 5% | 18µM* | -1% | 21µM* | -4% | -4%
CN(C)c1cccc(NC(=O)c2cccc3c(-c4ccc(F)c(F)c4)coc23)c1 | / | ? | / | 21µM* | 1% | /
CCc1cccc(C)c1NC(=O)c1cc(S(=O)(=O)N2CCN(c3ccccc3)CC2)ccc1F | 8% | 16µM* | 3% | 9.2µM* | / | 17%
O=C1CSC(=Nc2ccc(O)cc2)N1c1ccc(O)cc1 | 3% | -2% | -17% | 9% | ? | -14%

Screening data from PubChem.
